The panel holds about 83,000 compounds, 20% with a hit somewhere; the sample as a whole holds those more often.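 Activity criterion: percent growth below 10, measured after cells in 96-well plates were exposed to a single compound concentration for 48 hours.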 Unmarked numbers belong to inactive results. Active and inactive are the calls of the source.
These compounds were tested on UACC-62 melanoma (assay: NCI-60 one-dose screen, 48 h (100 = growth as untreated, 0 = no growth, -100 = all killed)). Conditions: 10 µM unless noted.

Row | SMILES | growth
1 | O=C1/C(=C/c2ccc(O)cc2)COc2ccc(-c3ccccc3)cc21 | 88.4%
2 | CC(=O)N1N=C(c2cccc(Nc3ccncc3)c2)CC1c1ccc2c(c1)OCO2 (stereo not given) | 91.9%
3 | Clc1nc(Cl)c2ncn(CCOCCn3cnc4c(Cl)nc(Cl)nc43)c2n1 | -95.9% (active)
4 | COc1ccc(/C=C2\COc3ccc(-c4ccccc4)cc3C2=O)cc1O | 41%
5 | Cc1c2c(cc[n+]1Cc1ccccc1)c1ccc(OCC3CCCCC3)cc1n2CC1CCCCC1 | -94% (active)
6 | CC[N+](CC)(CCCC(C)[N+]1(Cc2ccccc2)C(C)=CC=C1C)Cc1ccccc1 (stereo not given) | 73%
7 | O=C(Nc1cccc(Cl)c1)Oc1c(Br)c(Br)c(Br)c(Br)c1Br | 82.1%
8 | NC(=O)c1ncn(C2OC(CO)C(O)C2O)n1 (stereo not given) | 104%
9 | COc1cc(/C=C/C(=O)c2c(C)oc3nc[nH]c(=O)c23)ccc1O | 96.5%
10 | COc1cc(NCCCN(CC(C)C)CC(C)C)c2ncccc2c1 | 89%
11 | O=[N+]([O-])c1cccc(-c2nc(-c3ccc(Cl)cc3Cl)cn2-c2ccccc2)c1 | 31.3%
12 | O=C(N/N=C/c1ccc(F)cc1)c1ccccc1Nc1cccc(C(F)(F)F)c1 | 101%
13 | COc1ccc(Cn2nc(-c3cc(OC)c(OC)c(OC)c3)c3c2CCc2cnoc2-3)cc1OC | 51.1%
14 | Fc1ccc(C2CC(c3cccc(Nc4ccncc4)c3)=NN2c2ccccc2)cc1 (stereo not given) | 88.8%
15 | CCn1cc(C2NC(=O)c3ccccc3N2)c2cccc(C)c21 (stereo not given) | 27.6%
16 | Cc1nc2sc(C(=O)Nc3ccccc3)c(N)c2cc1C(=O)c1ccc(C(F)(F)F)cc1 | 95.3%
17 | CC(=O)c1c(C)[nH]c(-c2nc3ccc(N4CCN(C)CC4)cc3[nH]2)c1-c1ccccc1 | 14.3%
18 | CCC1(CC)NC(=O)c2c(c3ccc(Cl)c(Cl)c3n2C)C1C#N (stereo not given) | 76.1%
19 | O=C(Nc1ccc(F)cc1)c1c(NC(=O)C(F)(F)F)sc2c1CCCCC2 | 3.56% (active)

Row | SMILES | growth
20 | O=C(NCCN1CCOCC1)OCc1nc2nc(Cl)nc(N3CCOCC3)c2[nH]1 | 35.1%
21 | CC(C)[N+](C)(CCOC(COc1ccccc1)COc1ccccc1)C(C)C | 78.6%
22 | COc1ccc(C(=O)c2cc3c(N)c(C(=O)Nc4cccc(Cl)c4C)sc3nc2C)cc1 | 32%
23 | COc1ccccc1/C=C1\Oc2cc(OCCCN3CCCC3)ccc2C1=O | 95.6%
24 | CCc1nc(C)cn1C(=O)OCc1nc2nc(Cl)nc(N3CCOCC3)c2[nH]1 | -88.4% (active)
25 | CN1CCN(c2cc(F)c(NC3=C(Cl)C(=O)c4ncccc4C3=O)c(F)c2)CC1 | -45.6% (active)
26 | COc1ccc(Cl)cc1NC(=O)c1c(NC(=O)C(F)(F)C(F)(F)F)sc2c1CCCCC2 | 6.99% (active)
27 | COc1ccccc1/C=C1\COc2ccc(-c3ccccc3)cc2C1=O | 40.6%
28 | O=C(O)CCCCCCCCCCCCCCC(=O)O | 95.1%
29 | NC(=O)C1(N2CCCCC2)CCN(CCCC(=O)c2ccc(F)cc2)CC1 | 29.3%
30 | CCN1C(=O)/C(=c2\sc3n(c2=O)NC2C(N=3)N(CC)C(=O)N2CC)c2ccccc21 (stereo not given) | 43.9%
31 | CCCCCCCCCCCCCCCC(=O)OC[C@@]1(O)C[C@@]23CC[C@@H]4C(C)(C)[C@H](O)CC[C@@]4(C)[C@@H]2CC[C@H]1C3 | 100%
32 | CCOC(=O)c1ccc(Nc2ccnc(SCC(=O)c3ccc(C#N)cc3)n2)cc1 | 39.3%
33 | O=S(=O)(c1cccc(NC2=Nc3cccc4cccc2c34)c1)N1CCCC1 | 51.7%
34 | COc1ccccc1N1CCN(C(=O)c2ccc3nc(NC(=O)c4ccc(NCCc5ccccc5)c([N+](=O)[O-])c4)sc3c2)CC1 | 71.8%
35 | CCN(CC)CCOC(COc1cc(C)cc(C)c1)COc1cc(C)cc(C)c1 | 46.4%
36 | COc1ccc(Nn2c(SCC(=O)Nc3nc(-c4ccc(Cl)cc4)cs3)nc(C)c2C)cc1 | 49.5%
37 | CC1=CC2(C)/C=C(C)/C=C\CC(O)/C=C3/C=CC(=C4C(=O)OC2(CC1C)C4=O)OC3 (stereo not given) | 6.46% (active)

The compounds below were run on LOX IMVI melanoma in the same assay as above. Conditions: 10 µM unless noted.

Row | SMILES | growth
38 | O=C1/C(=C/c2ccc(O)cc2)COc2ccc(-c3ccccc3)cc21 | 53.9%
39 | CC(=O)N1N=C(c2cccc(Nc3ccncc3)c2)CC1c1ccc2c(c1)OCO2 (stereo not given) | 81.7%
40 | Clc1nc(Cl)c2ncn(CCOCCn3cnc4c(Cl)nc(Cl)nc43)c2n1 | -83.2% (active)
41 | COc1ccc(/C=C2\COc3ccc(-c4ccccc4)cc3C2=O)cc1O | -13.5% (active)
42 | Cc1c2c(cc[n+]1Cc1ccccc1)c1ccc(OCC3CCCCC3)cc1n2CC1CCCCC1 | -95.6% (active)
43 | CC[N+](CC)(CCCC(C)[N+]1(Cc2ccccc2)C(C)=CC=C1C)Cc1ccccc1 (stereo not given) | 90.7%
44 | CN1C(=O)N(C)[C@H]2NC(NN)=N[C@H]21 | 97.8%
45 | O=C(Nc1cccc(Cl)c1)Oc1c(Br)c(Br)c(Br)c(Br)c1Br | 88.6%
46 | NC(=O)c1ncn(C2OC(CO)C(O)C2O)n1 (stereo not given) | 90.3%
47 | COc1cc(/C=C/C(=O)c2c(C)oc3nc[nH]c(=O)c23)ccc1O | 97.7%
48 | COc1cc(NCCCN(CC(C)C)CC(C)C)c2ncccc2c1 | 85.3%
49 | O=[N+]([O-])c1cccc(-c2nc(-c3ccc(Cl)cc3Cl)cn2-c2ccccc2)c1 | 3.46% (active)
50 | O=C(N/N=C/c1ccc(F)cc1)c1ccccc1Nc1cccc(C(F)(F)F)c1 | 86.6%
51 | COc1ccc(Cn2nc(-c3cc(OC)c(OC)c(OC)c3)c3c2CCc2cnoc2-3)cc1OC | 47%
52 | Fc1ccc(C2CC(c3cccc(Nc4ccncc4)c3)=NN2c2ccccc2)cc1 (stereo not given) | 29.8%
53 | CCn1cc(C2NC(=O)c3ccccc3N2)c2cccc(C)c21 (stereo not given) | 29.2%
54 | Cc1nc2sc(C(=O)Nc3ccccc3)c(N)c2cc1C(=O)c1ccc(C(F)(F)F)cc1 | 96.9%
55 | CC(=O)c1c(C)[nH]c(-c2nc3ccc(N4CCN(C)CC4)cc3[nH]2)c1-c1ccccc1 | 6.13% (active)
56 | CCC1(CC)NC(=O)c2c(c3ccc(Cl)c(Cl)c3n2C)C1C#N (stereo not given) | 99.7%

Row | SMILES | growth
57 | O=C(Nc1ccc(F)cc1)c1c(NC(=O)C(F)(F)F)sc2c1CCCCC2 | 15%
58 | O=C(NCCN1CCOCC1)OCc1nc2nc(Cl)nc(N3CCOCC3)c2[nH]1 | 16.5%
59 | CC(C)[N+](C)(CCOC(COc1ccccc1)COc1ccccc1)C(C)C | 95.5%
60 | COc1ccc(C(=O)c2cc3c(N)c(C(=O)Nc4cccc(Cl)c4C)sc3nc2C)cc1 | 21.9%
61 | COc1ccccc1/C=C1\Oc2cc(OCCCN3CCCC3)ccc2C1=O | 75.8%
62 | CCc1nc(C)cn1C(=O)OCc1nc2nc(Cl)nc(N3CCOCC3)c2[nH]1 | -80.9% (active)
63 | CN1CCN(c2cc(F)c(NC3=C(Cl)C(=O)c4ncccc4C3=O)c(F)c2)CC1 | -70.3% (active)
64 | COc1ccc(Cl)cc1NC(=O)c1c(NC(=O)C(F)(F)C(F)(F)F)sc2c1CCCCC2 | 17.6%
65 | COc1ccccc1/C=C1\COc2ccc(-c3ccccc3)cc2C1=O | 18.7%
66 | O=C(O)CCCCCCCCCCCCCCC(=O)O | 98.6%
67 | NC(=O)C1(N2CCCCC2)CCN(CCCC(=O)c2ccc(F)cc2)CC1 | 42.4%
68 | CCN1C(=O)/C(=c2\sc3n(c2=O)NC2C(N=3)N(CC)C(=O)N2CC)c2ccccc21 (stereo not given) | 55.4%
69 | CCCCCCCCCCCCCCCC(=O)OC[C@@]1(O)C[C@@]23CC[C@@H]4C(C)(C)[C@H](O)CC[C@@]4(C)[C@@H]2CC[C@H]1C3 | 103%
70 | CCOC(=O)c1ccc(Nc2ccnc(SCC(=O)c3ccc(C#N)cc3)n2)cc1 | 80.3%
71 | O=S(=O)(c1cccc(NC2=Nc3cccc4cccc2c34)c1)N1CCCC1 | 66.7%
72 | COc1ccccc1N1CCN(C(=O)c2ccc3nc(NC(=O)c4ccc(NCCc5ccccc5)c([N+](=O)[O-])c4)sc3c2)CC1 | 81.6%
73 | CCN(CC)CCOC(COc1cc(C)cc(C)c1)COc1cc(C)cc(C)c1 | -12% (active)
74 | COc1ccc(Nn2c(SCC(=O)Nc3nc(-c4ccc(Cl)cc4)cs3)nc(C)c2C)cc1 | 38.9%
75 | CC1=CC2(C)/C=C(C)/C=C\CC(O)/C=C3/C=CC(=C4C(=O)OC2(CC1C)C4=O)OC3 (stereo not given) | -89.1% (active)

— PubChem BioAssay (NCI)
